Assay [1] in a line: qHTS assay to identify small molecule antagonists of the estrogen related receptor (ERR) signaling pathway from Tox21 library - cell viability counter screen (AID 1224834). Also: nearly all actives have a fitted effect of over 30% in size. The essentials:
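Counter screen run in ERR cells (2,000 cells/well): cells pre-incubated 6 h, then treated with compounds for 17.5 h at 37 C. Fluorescence was read 30 min after CellTiter-Fluor addition.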
In general terms: Quantitative high-throughput screening tests each substance at several concentrations.

The target of assay [2] is Luciferin 4-monooxygenase (Photinus pyralis) (UniProt P08659). Kind of assay: qHTS assay to identify small molecule inhibitors of firefly luciferase (AID 1224835). Also: nearly all actives have a fitted effect of over 25% in size. Also: potency is read from the fitted curve at half-maximal effect. The essentials:
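Inhibition of purified Photinus luciferase is measured by luminescence. Substrate levels (D-luciferin, ATP) sit at their KM values. Each compound is tested in a concentration series.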

A short description of assay [3]: qHTS assay to identify small molecule agonists of the constitutive androstane receptor (CAR) signaling pathway - cell viability counter screen (AID 1224836). Also: nearly all actives have a fitted effect of over 45% in size. The essentials: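 Compound titrations (15 concentrations) went onto HepG2-CYP2B6-hCAR cells 4 h after seeding, alongside PK11195 at a final 0.75 uM; a 23 h, 37 C/5% CO2 incubation preceded CellTiter-Fluor viability measurement.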

Assay [4] can be described thus: qHTS assay to identify small molecule antagonists of the constitutive androstane receptor (CAR) signaling pathway - cell viability counter screen (AID 1224837). Also: nearly all actives have a fitted effect of over 45% in size. The essentials:
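CITCO at 50 nM final was added alongside compounds (15 concentrations) to double-stable hCAR/CYP2B6-2.2kb HepG2 cells. Following 23 hr at 37 C, cell viability was quantified by CellTiter-Fluor fluorescence intensity.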

Assay [5] has as its target Nuclear receptor subfamily 1 group I member 3 (Homo sapiens) (UniProt Q14994). Kind of assay: qHTS assay to identify small molecule antagonists of the constitutive androstane receptor (CAR) signaling pathway (AID 1224838). Also: nearly all actives have a fitted effect of over 40% in size. The essentials:
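Inhibition of CITCO-driven (50 nM final) CYP2B6 reporter expression is measured in HepG2 cells stably carrying hCAR. Fifteen compound concentrations are applied for 24 h at 37 C, followed by luciferase luminescence.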

The target is the same in assay [6]. Kind of assay: qHTS assay to identify small molecule agonists of the constitutive androstane receptor (CAR) signaling pathway (AID 1224839). Also: nearly all actives have a fitted effect of over 15% in size. Also: potency is read from the fitted curve at half-maximal effect. The essentials:
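In this screen, CAR-driven CYP2B6 promoter activity is measured by luminescence in HepG2-CYP2B6-hCAR cells after 24 h with test compounds and 0.75 uM PK11195 (final concentration).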

A short description of assay [7]: qHTS assay to identify small molecule antagonists of the estrogen related receptor signaling pathway with the pleiotropic PPARgamma coactivator (PGC) from Tox21 10K library (AID 1224841; call rule not given here; also: actives are mostly falling curves and most rising ones were filed inactive; nearly all actives have a fitted effect of over 50% in size). The essentials:
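One-Glo luminescence, measured after half an hour at room temperature, quantified reporter output of PGC/ERR cells. These had been plated at 2,000 per well, incubated 6 h, dosed with compounds in DMSO, then kept 18 h at 37 C.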

The nature of assay [8]: qHTS assay to identify small molecule agonists of the estrogen related receptor signaling pathway with the pleiotropic PPARgamma coactivator (PGC) from Tox21 10K library (AID 1224842). Also: nearly all actives have a fitted effect of over 15% in size. The essentials:
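Luminescence from One-Glo (30 min, room temperature) measured after PGC/ERR cells had 18 h at 37 C with pinned compound (23 nL in DMSO). Cells had been seeded at 2,000 per well and pre-incubated 6 h.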

Assay [9] in a line: qHTS assay to identify small molecule agonists of H2AX (AID 1224845; active = well fitted activation curve with a large enough effect in the signal ratio in the repeat runs, not every such curve was filed as active; the % refers to the signal ratio; also: potency is read from the fitted curve at half-maximal effect). The essentials: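 Phospho-H2AX Ser139 measured by HTRF (ex 320 nm; em 665 and 620 nm) after 24 hr antibody incubation. Compounds, 15 concentrations, 0.76% DMSO, were applied to CHO-K1 cells for 3hr at 37C before lysis.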
Assay [10] in a line: qHTS assay to identify small molecule agonists of the hypoxia (HIF-1) signaling pathway (AID 1224846; active = well fitted activation curve with a large enough effect in the signal ratio in the repeat runs, not every such curve was filed as active; the % refers to the signal ratio). The essentials:
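ME-180 HRE-bla reporter cells; compounds in DMSO, 17 h at 37C; read-out beta-lactamase via CCF4-AM FRET.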

A short description of assay [11]: qHTS assay to identify small molecule antagonists of the estrogen related receptor (ERR) signaling pathway from Tox21 library (AID 1224848). Also: nearly all actives have a fitted effect of over 50% in size. The essentials: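 ERR cell line, 2,000 cells/well. 6 h settle, then compound (DMSO) added; 18 h at 37 C; ONE-Glo luminescence after 30 min RT.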
Assay [12] can be described thus: qHTS assay to identify small molecule agonists of the estrogen related receptor (ERR) signaling pathway from Tox21 library (AID 1224849; calls by dose curve; also: nearly all actives have a fitted effect of over 15% in size). The note with it: ERR reporter cell line, ONE-Glo luciferase, 18 h. The essentials: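 Luciferase activity in ERR pathway reporter cells served as the agonist readout; exposure lasted 18 h at 37 C, with ONE-Glo detection after 30 min at room temperature.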

Assay [13] in a line: qHTS RealTime-Glo MT Cell Viability Assay in HepG2 cells - 24 hour (AID 1224867). Also: nearly all actives have a fitted effect of over 50% in size. The essentials: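 Cell number in HepG2 cultures estimated from NanoLuc luminescence generated by metabolic reduction of a prosubstrate by living cells. The homogeneous, nonlytic format allowed repeated reads at 0, 8, 16, 24, 32 and 40 h of compound exposure.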
Assay [14] can be described thus: qHTS RealTime-Glo MT Cell Viability Assay in HEK293 cells - 32 hour (AID 1224868). Also: top concentration of the series differs between compounds; nearly all actives have a fitted effect of over 50% in size. The essentials: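 Homogeneous bioluminescent viability format in HEK293 cells (600 cells/well). Following 5 h at 37 C/5% CO2, 23 nL compound was pintooled; the signal was measured repeatedly during 40 h incubation.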
Assay [15] in a line: A CellTox Green Cytotoxicity Assay to monitor cytotoxicity in HEK293 cells - 0 hour (AID 1224869). Also: nearly all actives have a fitted effect of over 50% in size. The essentials: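 Real-time, in one plate: 600 HEK293 cells/well with dead-cell DNA dye, pinned compound after 5 h, 37 C incubation over 40 h; viable cells give no appreciable fluorescence.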
Assay [16] in a line: qHTS assay to identify small molecule antagonists of the estrogen related receptor signaling pathway with the pleiotropic PPARgamma coactivator (PGC) from Tox21 10K library - cell viability counter screen (AID 1224840; active = well fitted cell-killing curve with a large enough effect in the repeat runs, not every such curve was filed as active; also: nearly all actives have a fitted effect of over 40% in size). The essentials: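 Readout: fluorescence intensity from CellTiter-Fluor after 30 min at 37 C/5% CO2. Preceded by 17.5 h treatment of PGC/ERR cells with DMSO-dissolved compounds, added 6 h post-seeding.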

Assay [17] addresses Thyrotropin receptor (Homo sapiens) (UniProt P16473). Kind of assay: qHTS assay to identify small molecule agonists of the thyroid stimulating hormone receptor (TSHR) signaling pathway (AID 1224843; calls by dose curve; also: nearly all actives have a fitted effect of over 45% in size). The essentials: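 A cell-based cAMP HTRF format was run in TSHR-transfected HEK293 cells, 800 per well. Treatment: 30 min, room temperature. Detection: 1 h with labelled cAMP and anti-cAMP cryptate. Concentration-response over 15 points, three replicates.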

Assay [18] in a line: qHTS assay to identify small molecule agonists of H2AX - cell viability counter screen (AID 1224847; calls by dose curve; also: top concentration of the series differs between compounds; nearly all actives have a fitted effect of over 30% in size). The essentials:
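Read-out: CellTiter-Glo luminescence, 30 min RT. Cells: wild-type CHO-K1, 1000/well, 10% FBS, plated overnight at 37C. Treatment: 15 concentrations, 3 hr, 37C, 0.76% DMSO.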

Assay [19] in a line: qHTS assay to identify small molecule agonists of the hypoxia (HIF-1) signaling pathway - cell viability counter screen (AID 1224844; calls by dose curve; also: nearly all actives have a fitted effect of over 50% in size). The essentials:
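In this counter screen, HRE-bla ME-180 cell viability after 17 hrs of compound exposure at 37C was read by CellTiter-Glo luminescence, multiplexed with the beta-lactamase reporter measurement.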

A short description of assay [20]: qHTS assay to identify small molecule agonists of the estrogen related receptor signaling pathway with the pleiotropic PPARgamma coactivator (PGC) (AID 1224823). The essentials: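 Luminescence readout (One-Glo, 30 min RT) from PGC/ERR cell line treated 18 h at 37 C with pin-tool-delivered DMSO compound solutions; cells plated 6 h before dosing. Quantitative HTS format.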

Molecules are shown by their SMILES. Where “and” joins values, the source holds several entries; their conditions need not be identical. Equal values may be shown once. Records with an inconclusive call do not appear. The source holds several records for some structures; these can differ, active in one and inactive in another. Calls of active or inactive are those of the source. Unless noted, calls follow the shape of the dose curve; as a rule, active = well fitted curve in the direction sought with a large enough effect in the repeat runs; inconclusive = weak or mixed curves; inactive = no such curve, though single readings can be large; an effect the other way counts as inactive or inconclusive.
% is scaled to controls: 0 for no effect and ±100 for the full control effect.

Nuclear receptor subfamily 1 group I member 3 (Homo sapiens), sequence (Q14994 whole entry, looked up): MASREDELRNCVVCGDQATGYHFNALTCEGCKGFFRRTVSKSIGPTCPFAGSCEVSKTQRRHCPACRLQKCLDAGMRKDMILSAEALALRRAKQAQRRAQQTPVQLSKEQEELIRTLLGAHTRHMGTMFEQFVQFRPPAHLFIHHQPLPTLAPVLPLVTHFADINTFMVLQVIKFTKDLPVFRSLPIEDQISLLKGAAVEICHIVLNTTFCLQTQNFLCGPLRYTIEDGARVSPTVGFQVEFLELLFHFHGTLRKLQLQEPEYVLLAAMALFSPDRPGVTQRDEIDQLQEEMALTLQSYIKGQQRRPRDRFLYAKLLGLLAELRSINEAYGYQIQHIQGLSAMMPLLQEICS
Luciferin 4-monooxygenase (Photinus pyralis), sequence (P08659 whole entry, looked up): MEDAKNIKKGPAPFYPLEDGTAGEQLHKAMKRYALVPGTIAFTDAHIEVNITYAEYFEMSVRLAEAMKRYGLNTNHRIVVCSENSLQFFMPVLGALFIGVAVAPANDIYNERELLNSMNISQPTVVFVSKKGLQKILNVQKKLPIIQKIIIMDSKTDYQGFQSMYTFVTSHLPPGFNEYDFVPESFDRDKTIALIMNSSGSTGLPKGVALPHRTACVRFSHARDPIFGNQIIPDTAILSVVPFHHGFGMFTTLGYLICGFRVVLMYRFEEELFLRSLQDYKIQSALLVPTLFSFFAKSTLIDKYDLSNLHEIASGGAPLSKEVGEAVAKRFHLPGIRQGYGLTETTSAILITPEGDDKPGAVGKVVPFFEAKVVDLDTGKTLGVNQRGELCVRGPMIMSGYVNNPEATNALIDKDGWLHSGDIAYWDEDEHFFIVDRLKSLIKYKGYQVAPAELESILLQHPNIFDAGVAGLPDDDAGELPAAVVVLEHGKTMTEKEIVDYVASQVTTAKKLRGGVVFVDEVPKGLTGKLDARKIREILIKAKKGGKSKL
Thyrotropin receptor (Homo sapiens), sequence (P16473 whole entry, looked up): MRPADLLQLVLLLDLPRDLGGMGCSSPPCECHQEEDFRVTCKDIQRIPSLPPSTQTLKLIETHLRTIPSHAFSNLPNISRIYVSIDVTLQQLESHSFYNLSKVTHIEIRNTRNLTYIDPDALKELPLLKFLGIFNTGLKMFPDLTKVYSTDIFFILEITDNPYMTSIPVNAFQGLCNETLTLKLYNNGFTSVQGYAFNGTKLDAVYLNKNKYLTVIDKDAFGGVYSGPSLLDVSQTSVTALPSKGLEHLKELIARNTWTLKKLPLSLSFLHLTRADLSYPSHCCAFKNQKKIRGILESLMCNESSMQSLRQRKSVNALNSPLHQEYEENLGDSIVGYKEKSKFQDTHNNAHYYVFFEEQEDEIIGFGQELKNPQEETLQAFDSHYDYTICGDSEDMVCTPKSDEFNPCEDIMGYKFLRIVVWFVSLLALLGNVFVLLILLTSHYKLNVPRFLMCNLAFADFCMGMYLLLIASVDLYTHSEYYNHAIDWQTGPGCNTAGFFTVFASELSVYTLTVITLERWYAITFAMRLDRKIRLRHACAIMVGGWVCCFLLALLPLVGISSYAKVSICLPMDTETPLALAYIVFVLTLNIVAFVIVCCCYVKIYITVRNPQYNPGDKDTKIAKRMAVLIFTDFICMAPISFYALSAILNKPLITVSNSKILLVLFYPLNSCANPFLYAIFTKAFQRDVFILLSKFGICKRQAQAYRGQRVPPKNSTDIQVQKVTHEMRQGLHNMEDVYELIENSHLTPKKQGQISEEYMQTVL

For `ClC(Cl)c1ccccc1`, the Potency result in assay [1], in assay [2], in [3], in assay [4], in [5] and in [6] was “inactive” each time. Besides, the Potency result in assay [7], in assay [8], in assay [9], in assay [11], in assay [14] and in assay [15] was “inactive” each time. In addition, the compound was called inactive in assay [10] and in assay [13]. Besides, the activity change, positive = activation in assay [12] (at 92.4 µM (top of the series)) is 8.64% (inactive) and 1.48% (inactive).
In the case of `CNC(=O)Oc1cccc2ccccc12`, the Potency entry in assay [1], in assay [2], in [3], in assay [4], in [5] and in [16] was “inactive” each time. For the same compound, the Potency entry in assay [17], in assay [18], in assay [14] and in assay [15] was “inactive” each time. Besides, the Potency was 61.1 µM (active) and inactive in [6]; 99.8 µM (active) and inactive in [9]. Besides, the outcome in assay [10] and in assay [13] was inactive.
`O=C/C=C/c1ccccc1`: the Potency entry in assay [1], in [3], in assay [4], in assay [5], in assay [6] and in assay [17] was “inactive” each time. The Potency result in assay [19], in assay [9], in assay [14] and in assay [15] was “inactive” in each case. In addition, the Potency entry in assay [2] was “inactive and 44.8 µM (active)”. The result in assay [10] and in assay [13] was inactive.
Consider `Cl[C@H]1OCCO[C@@H]1Cl`, for which the Potency result in assay [1], in assay [2], in assay [3], in [4], in assay [5] and in assay [6] was “inactive” in each case. Also, the Potency entry in assay [16], in assay [7], in assay [8], in assay [17], in assay [19] and in [9] was “inactive” throughout. In addition, the Potency result in assay [11], in assay [14] and in assay [15] was “inactive” in each case. The compound was classed as inactive in assay [10] and in assay [13]. For the same compound, in assay [12] (at 92.4 µM (top of the series)), the activity change, positive = activation was -1.08% (inactive) and -4.01% (inactive).
For the compound `Cc1ccc(N)cc1`, the Potency entry in assay [1], in assay [2], in assay [3], in assay [4], in [5] and in [16] was “inactive” each time. Besides, the Potency entry in assay [7], in assay [8], in [17], in assay [19], in assay [9] and in assay [11] was “inactive” throughout. In addition, the Potency entry in assay [14] is “inactive”. Also, the Potency in [6] was 2.45 µM (active). Further, the outcome in assay [10] and in assay [13] was inactive. Also, the activity change, positive = activation in [12] (at 92.4 µM (top of the series)) is 14.9% (active) and 11.9% (inactive).
For the compound `CCOP(=S)(OCC)Oc1cc(C)nc(C(C)C)n1`, the Potency result in assay [1], in [2], in assay [3], in assay [4], in assay [5] and in [6] was “inactive” throughout. For the same compound, the Potency entry in assay [16], in [17], in assay [9], in assay [18] and in assay [14] was “inactive” in each case. In addition, the outcome in [10] and in assay [13] was inactive.
With `Nc1cc(Cl)cc(Cl)c1`, the Potency entry in assay [1], in [2], in assay [3], in assay [4], in assay [5] and in [6] was “inactive” throughout. For the same compound, the Potency result in [16], in [17], in assay [9], in assay [14] and in assay [15] was “inactive” in each case. For the same compound, the outcome in assay [10] and in assay [13] was inactive.
For the compound `CNCC(O)c1ccc(O)cc1` (configuration not stated), the result in [20], in assay [10] and in assay [13] was inactive. Besides, the Potency entry in assay [1], in assay [2], in assay [3], in assay [5], in assay [6] and in [16] was “inactive” in each case. For the same compound, the Potency entry in assay [7], in [8], in [17], in assay [9], in assay [18] and in assay [11] was “inactive” throughout. Further, the Potency result in assay [14] and in [15] was “inactive” throughout. In addition, the figures for the activity change, positive = activation in assay [12] (at 42.5 µM (top of the series)) and in assay [12] (at 92.4 µM (top of the series)) were 12.7% (inactive) and 2.21% (inactive), respectively.
